Among the test systems are SK-MEL-2 melanoma; EKVX NSCLC; SN12C renal; UO-31 renal; TK-10 renal; ACHN renal; CAKI-1 renal; A498 renal; CCRF-CEM leukemia; MOLT-4 leukemia; SR leukemia; RPMI-8226 leukemia; OVCAR-8 ovarian; OVCAR-5 ovarian; OVCAR-4 ovarian; SK-OV-3 ovarian; IGROV1 ovarian; OVCAR-3 ovarian; HS 578T breast; NCI/ADR-RES ovarian.
Test in all cases: NCI-60 one-dose screen, 48 h (100 = growth as untreated, 0 = no growth, -100 = all killed)
Common to all, as to conditions: 10 µM unless noted

This is part of a sample that, as a whole, favours compounds with a hit. Of some 83,000 tested, about 20% had one in any assay.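 For each line, cells grew in 96-well plates with the test compound present at a single concentration for 48 hours.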 A number with no mark means an inactive call. Calls of active or inactive are those of the source. Rule for the calls: active = growth percent below 10; inactive = the rest.

Regarding `CCCCCCCCCCCCCCCCCC1=NCCN1CCO`, the growth in the assay on SK-MEL-2 melanoma is 88.9%; with EKVX NSCLC, 78.2%; with SN12C renal, 86%; with UO-31 renal, 48.7%; in the assay with TK-10 renal, 87.9%; in the assay on ACHN renal it was 60.7%. Also, the growth in the assay on CAKI-1 renal was 55.7%; with A498 renal, 106%; in the assay with CCRF-CEM leukemia it was 53.9%; with MOLT-4 leukemia, 30.3%; in the assay on SR leukemia, 7.41% (active); with RPMI-8226 leukemia, 78.9%. The growth in the assay on OVCAR-8 ovarian was 70.5%; in the assay on OVCAR-5 ovarian, 82.7%; with OVCAR-4 ovarian, 115%; with SK-OV-3 ovarian, 97.9%; in the assay on IGROV1 ovarian, 25.7%; with OVCAR-3 ovarian it was 77%. Also, the growth in the assay on HS 578T breast was 85.8%; in the assay on NCI/ADR-RES ovarian, 84.5%.

For `Nc1c(N)c2ccccc2c2ccccc12`, the growth was 106% in the assay with SK-MEL-2 melanoma; 92.6% in the assay with EKVX NSCLC; 99.5% with SN12C renal; 69.1% in the assay on UO-31 renal; 119% in the assay on TK-10 renal; 111% with ACHN renal. Moreover, the growth in the assay with CAKI-1 renal was 89%; in the assay on A498 renal, 113%; in the assay on CCRF-CEM leukemia, 104%; in the assay with MOLT-4 leukemia, 100%; in the assay with SR leukemia, 94.1%; with RPMI-8226 leukemia, 94.8%. In addition, the growth in the assay on OVCAR-8 ovarian was 99.1%; in the assay with OVCAR-5 ovarian, 107%; in the assay on OVCAR-4 ovarian it was 96.5%; with SK-OV-3 ovarian, 102%; in the assay on IGROV1 ovarian, 117%; in the assay with OVCAR-3 ovarian it was 116%. For the same compound, the growth in the assay with HS 578T breast was 104%; with NCI/ADR-RES ovarian, 101%.

For `NC(CCC(=O)NC(CS)C(=O)NCC(=O)O)C(=O)O` (configuration not stated), the growth was 100% in the assay on SK-MEL-2 melanoma; 99.8% in the assay with EKVX NSCLC; 108% with SN12C renal; 85.9% with UO-31 renal; 154% in the assay on TK-10 renal; 104% in the assay on ACHN renal. Also, the growth in the assay with CAKI-1 renal is 100%; in the assay on A498 renal it was 127%; in the assay on CCRF-CEM leukemia, 121%; with MOLT-4 leukemia, 102%; in the assay with SR leukemia, 97.3%; with RPMI-8226 leukemia it was 74.2%. For the same compound, the growth in the assay on OVCAR-8 ovarian was 98.7%; in the assay on OVCAR-5 ovarian it was 97.6%; in the assay on OVCAR-4 ovarian, 108%; in the assay on SK-OV-3 ovarian it was 116%; in the assay with IGROV1 ovarian, 98.1%; in the assay on OVCAR-3 ovarian, 110%. Besides, the growth with HS 578T breast and in the assay with NCI/ADR-RES ovarian was 107% each time.

Take `CCNC(=O)c1ccc2c(c1)nc(-c1ccc(Cl)cc1)n2-c1cc(C(C)(C)C)[nH]n1`: the growth in the assay on SK-MEL-2 melanoma was 46.6%; in the assay with EKVX NSCLC, 42.8%; in the assay on SN12C renal it was 76.4%; in the assay with UO-31 renal, 37.5%; in the assay with TK-10 renal it was 89.7%; in the assay with ACHN renal, 52%. Also, the growth with CAKI-1 renal was 18.5%; in the assay on A498 renal, 57.9%; with CCRF-CEM leukemia, 34.3%; in the assay on MOLT-4 leukemia, 20.9%; with SR leukemia, -11.8% (active); in the assay with RPMI-8226 leukemia it was 76.5%. For the same compound, the growth in the assay on OVCAR-8 ovarian is 77.1%; in the assay on OVCAR-5 ovarian, 63.9%; with OVCAR-4 ovarian it was 70.9%; in the assay with SK-OV-3 ovarian it was 26.9%; in the assay on IGROV1 ovarian it was 47.7%; in the assay with OVCAR-3 ovarian, 21.5%. Further, the growth in the assay with HS 578T breast is 59.7%; in the assay on NCI/ADR-RES ovarian, 9.67% (active).

Turning to `COc1ccc(CNc2c3ccccc3nc3ccccc23)cc1F`, the growth was 45.1% with SK-MEL-2 melanoma; 26.1% in the assay on EKVX NSCLC; 25.9% in the assay with SN12C renal; 13.5% in the assay on UO-31 renal; 36.1% in the assay on TK-10 renal; 10.9% with ACHN renal. Also, the growth is 21.3% with CAKI-1 renal; -6.26% (active) in the assay with A498 renal; 29.6% with CCRF-CEM leukemia; 8.92% (active) with MOLT-4 leukemia; 4.85% (active) in the assay with SR leukemia; -5.78% (active) with RPMI-8226 leukemia. In addition, the growth is 29.4% in the assay with OVCAR-8 ovarian; 36.9% with OVCAR-5 ovarian; 26.1% with OVCAR-4 ovarian; 48.1% in the assay with SK-OV-3 ovarian; 15.8% in the assay with IGROV1 ovarian; 52.2% in the assay on OVCAR-3 ovarian. Besides, in the assay with HS 578T breast, the growth is 45.5%.

In the case of `CCC1N=C(N)N=C(N)N1c1ccc(Cl)cc1` (configuration not stated), the growth with SK-MEL-2 melanoma was 100%; in the assay on EKVX NSCLC, 68.4%; in the assay with SN12C renal, 96.9%; in the assay on UO-31 renal, 89%; in the assay with TK-10 renal, 97%; with ACHN renal it was 108%. The growth in the assay with CAKI-1 renal is 96.3%; in the assay on A498 renal it was 77.1%; with CCRF-CEM leukemia, 107%; in the assay on MOLT-4 leukemia, 79.6%; with SR leukemia, 88.9%; in the assay on RPMI-8226 leukemia, 87.5%. Also, the growth is 74.4% in the assay on OVCAR-8 ovarian; 119% in the assay with OVCAR-5 ovarian; 103% in the assay with OVCAR-4 ovarian; 108% with SK-OV-3 ovarian; 66.6% in the assay on IGROV1 ovarian; 104% in the assay with OVCAR-3 ovarian. The growth in the assay with HS 578T breast is 97%.

`CC(C)CC1NC(=O)C(CC(C)C)N(CO)C1=O` (configuration not stated): the growth in the assay with SK-MEL-2 melanoma is 93.9%; in the assay on EKVX NSCLC it was 115%; in the assay with SN12C renal it was 99.4%; in the assay on UO-31 renal it was 84.5%; in the assay on TK-10 renal, 97.9%; in the assay with ACHN renal it was 108%. Further, the growth is 99.8% with CAKI-1 renal; 95.9% in the assay on A498 renal; 84.7% with CCRF-CEM leukemia; 92.7% in the assay with MOLT-4 leukemia; 96.4% in the assay with SR leukemia; 81.1% in the assay on RPMI-8226 leukemia. The growth is 107% with OVCAR-8 ovarian; 106% in the assay on OVCAR-5 ovarian; 113% with OVCAR-4 ovarian; 102% in the assay with SK-OV-3 ovarian; 106% in the assay on IGROV1 ovarian; 123% with OVCAR-3 ovarian. Further, the growth was 106% in the assay on HS 578T breast and 117% in the assay on NCI/ADR-RES ovarian.

Consider `Nc1nc(N)c2cc(NCc3ccc(Cl)c(Cl)c3)ccc2n1`, for which the growth was -79.2% (active) in the assay with SK-MEL-2 melanoma; -78.8% (active) in the assay with EKVX NSCLC; -79.5% (active) with SN12C renal; -75.4% (active) with UO-31 renal; -93.8% (active) in the assay on TK-10 renal; -94.8% (active) in the assay on ACHN renal. Also, the growth with CAKI-1 renal is -68.4% (active); with A498 renal, 34.2%; with CCRF-CEM leukemia, -49.2% (active); in the assay with MOLT-4 leukemia, -55.6% (active); in the assay with SR leukemia it was -53.9% (active); in the assay on RPMI-8226 leukemia, -42% (active). The growth in the assay on OVCAR-8 ovarian is -78.8% (active); in the assay with OVCAR-5 ovarian, -92.5% (active); in the assay with OVCAR-4 ovarian it was -86.9% (active); in the assay on SK-OV-3 ovarian, -99.7% (active); in the assay on IGROV1 ovarian, -58.8% (active); with OVCAR-3 ovarian it was -95.3% (active). The growth with HS 578T breast was -48.6% (active).

The values above are taken from PubChem BioAssay (NCI).
